Records with an inconclusive call do not appear. Entries that show only a call come without a potency. Values without a mark were called inactive. The source made the active and inactive calls. The call rests on the fitted dose curve; in most records, active means well fitted inhibition curve with a large enough effect in the signal ratio in the repeat runs, with a control signal flat; inconclusive means weak or mixed curves, or effect the other way; inactive means flat fitted curve, though single readings scatter; the % refers to the signal ratio.
Potency means the concentration at half of the fitted maximal effect.

The assay deals with D(2) dopamine receptor (Homo sapiens) (UniProt P14416). Kind of assay: Dopamine D2 receptor (DRD2) small molecule antagonists, cell-based qHTS assay (AID 1963595). The note with it: HEK293-DRD2 cAMP HTRF antagonist mode; series mostly up to 92.4 µM. The text has this: National Center for Advancing Translational Sciences [NCATS]
D(2) dopamine receptor (Homo sapiens), sequence (P14416 whole entry, looked up): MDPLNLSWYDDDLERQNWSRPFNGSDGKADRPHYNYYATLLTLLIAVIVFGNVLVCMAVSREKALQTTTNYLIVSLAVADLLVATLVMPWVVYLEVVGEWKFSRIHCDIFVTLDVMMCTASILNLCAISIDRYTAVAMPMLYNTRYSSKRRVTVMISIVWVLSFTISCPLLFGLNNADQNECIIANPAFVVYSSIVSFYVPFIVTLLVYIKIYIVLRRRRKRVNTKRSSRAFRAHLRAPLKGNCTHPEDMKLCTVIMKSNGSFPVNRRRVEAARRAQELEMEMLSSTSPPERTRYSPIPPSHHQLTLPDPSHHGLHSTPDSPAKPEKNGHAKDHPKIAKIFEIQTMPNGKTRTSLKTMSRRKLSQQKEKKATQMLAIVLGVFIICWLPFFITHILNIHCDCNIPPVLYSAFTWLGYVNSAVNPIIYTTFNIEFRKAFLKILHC
Division of Preclinical Innovation [DPI]
U.S. Environmental Protection Agency [EPA]
National Institutes of Environmental Health Sciences [NIEHS]
National Toxicology Program [NTP]
U.S. Food and Drug Administration [FDA]
DRD2 is the D2 subtype of the dopamine receptor, which is coupled to Gi subtype of G protein-coupled receptor. This G protein-coupled receptor inhibits adenylyl cyclase activity. The DRD2-HEK293 cell line stably expressing D2 dopamine receptor can be used for screening agonists and antagonists of interactions between D2 and its ligands. The Hek293-DRD2 cAMP assay is based on HTRF technology. It measures changes of cAMP accumulation in response to Gi coupled GPCR activation or inhibition.
Tox21 Assay Protocol Summary:
DRD2-Hek293 cells were dispensed at 600 cells/3uL/well in 1536-well white plates using a Multidrop Dispenser. After the assay plates were incubated at a 37 C/5% CO2 incubator for 24 h, 1 uL of Ro20-1724 at final concentration of 0.1 mM was transferred to the assay plate by a Flying Reagent Dispenser. Following Ro20-1724 addition, 23 nL of compound dissolved in DMSO, positive controls or DMSO only was added to the assay plates via Wako pintool station. The assay plates were incubated at room temperature for 10 min. Next, 1 uL of mixture of NKH477 (final concentration at 200 nM) and quinpirole (final concentration at 12 nM) was added into the plates. After the assay plates were incubated at room temperature for an additional 30 min, 2.5 ul/well of cAMP-d2 and 2.5 ul/well of anti-cAMP-cryptate were added respectively into the assay plates using a Flying Reagent Dispenser. The plates were incubated at room temperature for 1 h. The fluorescence intensity in the plates was measured at 340 nm excitation and 665 & 620 nm emission by an Envision plate reader.
For `CC(C(=O)O)c1ccc2c(c1)[nH]c1ccc(Cl)cc12` (stereo not given), the Potency result was “inactive”.
As for `CNCCC(Oc1ccc(C(F)(F)F)cc1)c1ccccc1` (stereo not given), the Potency entry is “inactive”.
With `CCCCCCCCCCOC(=O)c1ccccc1C(=O)OCCCCCCCC`, the Potency entry is “inactive”.
As to `OCCCCCCCCCCCCBr`, the Potency entry was “inactive”.
On to `Nc1ccc2c(c1)CN1C(=O)c3ccccc3C1=N2`, for which the activity change, negative = inhibition is -0.331% [at 18.9 µM].
`CC(C)(O)c1ccc(C(C)(C)O)cc1`: the Potency entry was “inactive”.
As for `SC1CCCC1`, the Potency result is “inactive”.
With `C[C@@H](O)C(=O)O`, the Potency result was “inactive”.
The same measure, in the same setting: then `C=C[Si](OC(C)=O)(OC(C)=O)OC(C)=O`, with “inactive”; and `CCc1cc(Cc2cc(CC)c(N)c(CC)c2)cc(CC)c1N`, with 54.5 µM (active).
Still for that read-out and setting: then `C=CC(=O)OCCn1c(=O)n(CCOC(=O)C=C)c(=O)n(CCOC(=O)C=C)c1=O`, with “inactive”; and `Oc1cccc2c(O)cccc12`, with “inactive”; and `CC(=O)OC/C=C(/C)CCC=C(C)C`, with “inactive”.
As to `CCCCCCCOC(=O)c1ccc(O)cc1`, the Potency result is “inactive”.
On to `OCCc1ccncc1`, for which the Potency entry is “inactive”.
For `O=C1N=C(O)CN1/N=C/c1ccc(-c2ccc([N+](=O)[O-])cc2)o1`, the Potency result is “inactive”.
Turning to `CC(=O)OCC(=O)[C@H]1CC[C@H]2[C@@H]3CCC4=CC(=O)CC[C@]4(C)[C@H]3CC[C@]12C`, the Potency result is “inactive”.
In the case of `C=C/C=C/C=C/CCCCC`, the activity change, negative = inhibition was -7.54% [at 18.9 µM].
Consider `CC(C)(CO)[C@@H](O)C(=O)NCCCO`, for which the Potency entry was “inactive”.
As to `O=C1Cc2ccccc2N1c1c(Cl)cccc1Cl`, the Potency result is “inactive”.
As for `O=C(N/N=C/c1ccc([N+](=O)[O-])o1)c1ccc(O)cc1`, the Potency result is “inactive”.
On the same count and under the same terms, then `CC(C)NC[C@@H](O)COc1cccc2ccccc12`, with “inactive”.
For `O=C(O)CN(CCN(CC(=O)O)CC(=O)O)CC(=O)O`, the activity change, negative = inhibition is 8.25% [at 3.28 µM].
`C[C@@H](N)C(=O)O`: the Potency entry is “inactive”.
In the case of `c1cnc(N2CCN(Cc3ccc4c(c3)OCO4)CC2)nc1`, the Potency entry is “inactive”.
Take `CCC(CC)Nc1ccc(C)c(C)c1`: the Potency result was “inactive”.
The same measure, in the same setting: then `COC(=O)C1=C(C)NC(COC(N)=O)=C(C(=O)OC(C)C)C1c1cccc(Cl)c1Cl` (stereo not given), with “inactive”; and `Clc1ccc2nsnc2c1NC1=NCCN1`, with “inactive”; and `C=C(C)C(=O)OCCOc1ccccc1`, with “inactive”.
As to `CC(C)COC(=O)COc1ccc(Cl)cc1Cl`, the Potency result was “inactive”.
On the same count and under the same terms, then `OC[C@H]1O[C@@H]2O[C@H]3[C@H](O)[C@@H](O)[C@@H](O[C@H]4[C@H](O)[C@@H](O)[C@@H](O[C@H]5[C@H](O)[C@@H](O)[C@@H](O[C@H]6[C@H](O)[C@@H](O)[C@@H](O[C@H]7[C@H](O)[C@@H](O)[C@@H](O[C@H]8[C@H](O)[C@@H](O)[C@@H](O[C@H]9[C@H](O)[C@@H](O)[C@@H](O[C@H]1[C@H](O)[C@H]2O)O[C@@H]9CO)O[C@@H]8CO)O[C@@H]7CO)O[C@@H]6CO)O[C@@H]5CO)O[C@@H]4CO)O[C@@H]3CO`, with “inactive”; and `CCC(C)(CCC(C)C)C(=O)O` (stereo not given), with “inactive”; and `C=CCOCC(O)CCl` (stereo not given), with “inactive”.
On the same count and under the same terms, then `CCCCCCC(=O)c1ccccc1`, with “inactive”; and `Cc1ccc(S(=O)(=O)C(I)I)cc1`, with 30.6 µM (active).
Still for that read-out and setting: then `CC(C)COC(=O)C(C)C`, with “inactive”.
Take `CCOC(=O)COc1ccc2c(C)c(CCN(CC)CC)c(=O)oc2c1Cl`: the Potency entry was “inactive”.
For the molecule `CCCCCCCCCCCCCCCC(=O)OCC`, the Potency entry is “inactive”.
On the same count and under the same terms, then `CC(=O)SCC(CC(=O)c1ccc(C)cc1)C(=O)O` (stereo not given), with “inactive”.
For `CSc1ccc(O)cc1C`, the Potency result was “inactive”.

(Values after PubChem BioAssay (Tox21).)
